This note sets out measurements from PubChem BioAssay (EPA / NIEHS).

SMILES strings stand for the structures. Active and inactive are the calls of the source. How the source made its calls: active means hit-call score of the fitted dose curve at least 0.9, where 1 is the maximum; inactive means score below 0.9.

Broad substrate specificity ATP-binding cassette transporter ABCG2 (Homo sapiens), sequence (Q9UNQ0 whole entry, looked up): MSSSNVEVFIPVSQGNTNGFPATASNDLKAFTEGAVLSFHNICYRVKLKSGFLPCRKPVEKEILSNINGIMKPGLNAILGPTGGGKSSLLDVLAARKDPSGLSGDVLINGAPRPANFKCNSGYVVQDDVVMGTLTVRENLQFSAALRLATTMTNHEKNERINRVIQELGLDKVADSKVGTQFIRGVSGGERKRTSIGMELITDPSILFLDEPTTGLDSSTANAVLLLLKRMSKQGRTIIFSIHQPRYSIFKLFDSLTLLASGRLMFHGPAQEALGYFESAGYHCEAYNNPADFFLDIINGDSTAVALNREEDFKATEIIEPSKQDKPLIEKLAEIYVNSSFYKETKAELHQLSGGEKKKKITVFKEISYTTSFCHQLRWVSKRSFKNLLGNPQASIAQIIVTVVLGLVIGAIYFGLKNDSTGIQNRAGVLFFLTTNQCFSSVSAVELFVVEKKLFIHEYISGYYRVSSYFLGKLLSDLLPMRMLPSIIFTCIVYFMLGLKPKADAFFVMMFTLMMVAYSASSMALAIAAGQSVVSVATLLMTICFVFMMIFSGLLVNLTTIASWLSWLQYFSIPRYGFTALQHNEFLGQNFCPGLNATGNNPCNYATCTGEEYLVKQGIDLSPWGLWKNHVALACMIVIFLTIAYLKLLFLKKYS

Read-out in the first assay: ABC Transporter (ABCB11), ABCB11 (gene 8647)
The assay is described as follows: LTEA_HepaRG_ABCB11: Life Technologies and Expression Analysis (LTEA) Assay for ABC Transporter (ABCB11) using HepaRG (AID 2283463). The following applies: mRNA level, 48 h; actives raise or lower the signal. The procedure, abridged:
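Differentiated human HepaRG cells were exposed for 48 h in serum-free induction medium to eight half-log concentrations up to 100 uM in 0.5% DMSO. ABCB11 mRNA was quantified by qRT-PCR, normalized to ACTB, GAPDH and POLR2A, and fitted bidirectionally versus DMSO.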
Regarding `CCOC(=O)c1ccc(O)cc1`, the result was inactive.
Consider `CCCN(CCC)c1c([N+](=O)[O-])cc(C(F)(F)F)c(N)c1[N+](=O)[O-]`, for which the concentration at half-maximal activity (AC50) is 22 µM (active).
Turning to `O=C(c1ccccc1)C1CCCCC1`, the outcome was inactive.
On to `CC(C)CCCCCCc1ccc(O)cc1`, for which the compound was classed as inactive.
In the case of `COCCO`, the result was inactive.
Take `N[C@@H](Cc1cc(I)c(Oc2ccc(O)c(I)c2)c(I)c1)C(=O)O`: the concentration at half-maximal activity (AC50) was 7.94 µM (active).
On to `COc1c(Cl)ccc(Cl)c1C(=O)O`, for which the compound was classed as inactive.
Take `CCC(C)OC(=O)N1CCCCC1CCO` (stereo not drawn): the call was inactive.
Still for that read-out and setting: under `CC(C)(C)[C@@H](O)[C@@H](Cc1ccc(Cl)cc1)n1cncn1` stands “inactive”.
On to `O=C(O)C1(C(=O)Nc2ccc(Cl)cc2Cl)CC1`, for which the AC50 was 61 µM (active).
`OB(O)O`: the result was inactive.
For `CC(=O)[C@H]1CC[C@H]2[C@@H]3CCC4=CC(=O)CC[C@]4(C)[C@H]3CC[C@]12C`, the AC50 was 58.5 µM (active).
With `CCCCC(CC)CN1C(=O)C2C3C=CC(C3)C2C1=O` (stereo not drawn), the AC50 was 89 µM (active).
`CCN(Cc1c(F)cccc1Cl)c1c([N+](=O)[O-])cc(C(F)(F)F)cc1[N+](=O)[O-]`: the result was inactive.
For `C[C@]12C[C@H](O)[C@H]3[C@@H](CCC4=CC(=O)CC[C@@]43C)[C@@H]1CC[C@@H]2C(=O)CO`, the outcome was inactive.
Regarding `C#CCOC(=O)[C@@H](C)Oc1ccc(Oc2ncc(Cl)cc2F)cc1`, the AC50 is 5.03 µM (active).
With `Cc1nn(C)c(Oc2ccccc2)c1C=NOCc1ccc(C(=O)OC(C)(C)C)cc1`, the half-maximal activity concentration (AC50) was 3.08 µM (active).
On the same count and under the same terms, then `CCOC(=O)C(C)Oc1ccc(Oc2nc3ccc(Cl)cc3o2)cc1` (stereo not drawn), with 9.92 µM (active).
For `CCOC(=O)COc1cc(-n2ncc(C(F)(F)F)c(C)c2=O)c(F)cc1Cl`, the compound was classed as inactive.
For the compound `c1ccc(Nc2ccccc2)cc1`, the outcome was inactive.
On the same count and under the same terms, under `CCCOC(=O)c1ccc(C(=O)OCCC)nc1` stands “inactive”.
Turning to `CCCCC(CC)COC(=O)c1ccccc1C(=O)O` (stereo not drawn), the AC50 is 41.9 µM (active).
Regarding `CCSC(=O)N(CC(C)C)CC(C)C`, the call was inactive.
With `CCCCOC(=O)C(C)Oc1ccc(Oc2ccc(C(F)(F)F)cn2)cc1` (stereo not drawn), the outcome was inactive.
Turning to `CCOC(=O)C(C)Oc1ccc(Oc2cnc3cc(Cl)ccc3n2)cc1` (stereo not drawn), the concentration at half-maximal activity (AC50) was 1.93 µM (active).

Read-out in another assay: ABC Transporter (ABCC2), ABCC2 (gene 1244)
The assay is described as follows: LTEA_HepaRG_ABCC2: Life Technologies and Expression Analysis (LTEA) Assay for ABC Transporter (ABCC2) using HepaRG (AID 2283464). The conditions noted are these: mRNA level, 48 h; actives raise or lower the signal. The procedure, abridged: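 Gene expression of ABCC2 was determined by qRT-PCR in HepaRG cells exposed 48 h to chemicals (highest 100 uM, half-log dilutions). Activity was fitted in both directions relative to 0.5% DMSO vehicle.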
Take `CCOC(=O)c1ccc(O)cc1`: the compound was classed as inactive.
For `CCCN(CCC)c1c([N+](=O)[O-])cc(C(F)(F)F)c(N)c1[N+](=O)[O-]`, the half-maximal activity concentration (AC50) is 25.4 µM (active).
As to `O=C(c1ccccc1)C1CCCCC1`, the result was inactive.
Consider `C=CCOC(Cn1ccnc1)c1ccc(Cl)cc1Cl` (stereo not drawn), for which the AC50 is 37.9 µM (active).
On to `CC(C)CCCCCCc1ccc(O)cc1`, for which the result was inactive.
Still for that read-out and setting: under `COCCO` stands “inactive”.
Turning to `N[C@@H](Cc1cc(I)c(Oc2ccc(O)c(I)c2)c(I)c1)C(=O)O`, the AC50 is 7.94 µM (active).
As to `COc1c(Cl)ccc(Cl)c1C(=O)O`, the result was inactive.
Regarding `CCC(C)OC(=O)N1CCCCC1CCO` (stereo not drawn), the compound was called inactive.
For the compound `CC(C)(C)[C@@H](O)[C@@H](Cc1ccc(Cl)cc1)n1cncn1`, the AC50 was 13.1 µM (active).
Regarding `O=C(O)C1(C(=O)Nc2ccc(Cl)cc2Cl)CC1`, the AC50 is 66.4 µM (active).
With `OB(O)O`, the result was inactive.
`CC(=O)[C@H]1CC[C@H]2[C@@H]3CCC4=CC(=O)CC[C@]4(C)[C@H]3CC[C@]12C`: the half-maximal activity concentration (AC50) is 78.9 µM (active).
As for `CCCCC(CC)CN1C(=O)C2C3C=CC(C3)C2C1=O` (stereo not drawn), the compound was classed as inactive.
As for `CCN(Cc1c(F)cccc1Cl)c1c([N+](=O)[O-])cc(C(F)(F)F)cc1[N+](=O)[O-]`, the concentration at half-maximal activity (AC50) was 50 µM (active).
Consider `C[C@]12C[C@H](O)[C@H]3[C@@H](CCC4=CC(=O)CC[C@@]43C)[C@@H]1CC[C@@H]2C(=O)CO`, for which the half-maximal activity concentration (AC50) is 67.9 µM (active).
With `C#CCOC(=O)[C@@H](C)Oc1ccc(Oc2ncc(Cl)cc2F)cc1`, the result was inactive.
Consider `Cc1nn(C)c(Oc2ccccc2)c1C=NOCc1ccc(C(=O)OC(C)(C)C)cc1`, for which the compound was called inactive.
Take `CCOC(=O)C(C)Oc1ccc(Oc2nc3ccc(Cl)cc3o2)cc1` (stereo not drawn): the result was inactive.
`CCOC(=O)COc1cc(-n2ncc(C(F)(F)F)c(C)c2=O)c(F)cc1Cl`: the outcome was inactive.
`Oc1ccc(C(c2ccc(O)cc2)C(Cl)(Cl)Cl)cc1`: the half-maximal activity concentration (AC50) was 83.1 µM (active).
`c1ccc(Nc2ccccc2)cc1`: the call was inactive.
On the same count and under the same terms, then `CCCOC(=O)c1ccc(C(=O)OCCC)nc1`, with “inactive”.
For `CCCCC(CC)COC(=O)c1ccccc1C(=O)O` (stereo not drawn), the result was inactive.
Turning to `CCSC(=O)N(CC(C)C)CC(C)C`, the outcome was inactive.
For `CCCCOC(=O)C(C)Oc1ccc(Oc2ccc(C(F)(F)F)cn2)cc1` (stereo not drawn), the outcome was inactive.
Consider `CCOC(=O)C(C)Oc1ccc(Oc2cnc3cc(Cl)ccc3n2)cc1` (stereo not drawn), for which the compound was classed as inactive.

Read-out in a further assay: Broad substrate specificity ATP-binding cassette transporter ABCG2 (Homo sapiens) (UniProt Q9UNQ0)
The assay is described as follows: LTEA_HepaRG_ABCG2: Life Technologies and Expression Analysis (LTEA) Assay for ABC Transporter (ABCG2) using HepaRG (AID 2283465). The conditions noted are these: mRNA level, 48 h; actives raise or lower the signal. The procedure, abridged: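 Differentiated HepaRG cells in serum-free induction medium were exposed for 48 h, in duplicate, to eight half-log concentrations up to 100 uM in 0.5% DMSO. ABCG2 mRNA was measured by TaqMan qRT-PCR, normalized to ACTB, GAPDH and POLR2A, and fitted bidirectionally versus DMSO.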
Take `CCOC(=O)c1ccc(O)cc1`: the outcome was inactive.
On the same count and under the same terms, then `CCCN(CCC)c1c([N+](=O)[O-])cc(C(F)(F)F)c(N)c1[N+](=O)[O-]`, with “inactive”.
On to `O=C(c1ccccc1)C1CCCCC1`, for which the compound was classed as inactive.
In the case of `C=CCOC(Cn1ccnc1)c1ccc(Cl)cc1Cl` (stereo not drawn), the half-maximal activity concentration (AC50) was 2.47 µM (active).
Take `CC(C)CCCCCCc1ccc(O)cc1`: the call was inactive.
In the case of `COCCO`, the compound was classed as inactive.
As for `N[C@@H](Cc1cc(I)c(Oc2ccc(O)c(I)c2)c(I)c1)C(=O)O`, the AC50 is 70.5 µM (active).
For `COc1c(Cl)ccc(Cl)c1C(=O)O`, the compound was called inactive.
For the compound `CCC(C)OC(=O)N1CCCCC1CCO` (stereo not drawn), the compound was classed as inactive.
With `CC(C)(C)[C@@H](O)[C@@H](Cc1ccc(Cl)cc1)n1cncn1`, the result was inactive.
As for `O=C(O)C1(C(=O)Nc2ccc(Cl)cc2Cl)CC1`, the AC50 is 78.2 µM (active).
Take `OB(O)O`: the compound was called inactive.
In the case of `CC(=O)[C@H]1CC[C@H]2[C@@H]3CCC4=CC(=O)CC[C@]4(C)[C@H]3CC[C@]12C`, the concentration at half-maximal activity (AC50) was 12.5 µM (active).
Turning to `CCCCC(CC)CN1C(=O)C2C3C=CC(C3)C2C1=O` (stereo not drawn), the half-maximal activity concentration (AC50) was 13.2 µM (active).
Still for that read-out and setting: under `CCN(Cc1c(F)cccc1Cl)c1c([N+](=O)[O-])cc(C(F)(F)F)cc1[N+](=O)[O-]` stands 20.3 µM (active).
Consider `C[C@]12C[C@H](O)[C@H]3[C@@H](CCC4=CC(=O)CC[C@@]43C)[C@@H]1CC[C@@H]2C(=O)CO`, for which the AC50 is 50 µM (active).
For the compound `C#CCOC(=O)[C@@H](C)Oc1ccc(Oc2ncc(Cl)cc2F)cc1`, the compound was classed as inactive.
On to `Cc1nn(C)c(Oc2ccccc2)c1C=NOCc1ccc(C(=O)OC(C)(C)C)cc1`, for which the AC50 was 3.96 µM (active).
Consider `CCOC(=O)C(C)Oc1ccc(Oc2nc3ccc(Cl)cc3o2)cc1` (stereo not drawn), for which the call was inactive.
`CCOC(=O)COc1cc(-n2ncc(C(F)(F)F)c(C)c2=O)c(F)cc1Cl`: the result was inactive.
`Oc1ccc(C(c2ccc(O)cc2)C(Cl)(Cl)Cl)cc1`: the AC50 was 75.4 µM (active).
For the compound `CCCOC(=O)c1ccc(C(=O)OCCC)nc1`, the result was inactive.
On the same count and under the same terms, under `CCCCC(CC)COC(=O)c1ccccc1C(=O)O` (stereo not drawn) stands “inactive”.
In the case of `CCSC(=O)N(CC(C)C)CC(C)C`, the outcome was inactive.
`CCCCOC(=O)C(C)Oc1ccc(Oc2ccc(C(F)(F)F)cn2)cc1` (stereo not drawn): the compound was called inactive.
Same read-out and setting: under `CCOC(=O)C(C)Oc1ccc(Oc2cnc3cc(Cl)ccc3n2)cc1` (stereo not drawn) stands “inactive”.

For orientation: AC50 means the concentration giving half of the maximal activity seen.
